The entries come from a sample that favours hits as a whole.
Cycloheximide cs: affects cycloheximide protein synthesis inhibition readout, counter-screen; cell reporter, cycloheximide protein synthesis inhibition counterscreen; max response, %; 12% of 300,000 active; in the data active = max response mostly above about 13%, no sharp cut-off; inactive = mostly below about 14%; also: read at 38.3 µM for the half of the compounds with a filed dose
Sm TGR inh: inhibitors of Schistosoma mansoni thioredoxin glutathione reductase; Q962Y6; purified TGR, DTNB reduction, TNB absorbance 405 nm; Potency, µM (titrated, usually from 114 µM), most hits filed as inhibitors; 3% of 360,000 active; also: nearly all actives have a fitted effect of over 60% in size
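TGR 20 nM + NADPH 100 uM (dispensed conc.), cpd preinc 15 min RT; start with NADPH (500 uM addition) then DTNB (15 mM addition). Kinetic TNB absorbance, 405 nm filter. Four-parameter Hill fit across titration.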
FBPA Giardia inh: Giardia lamblia aldolase inhibition; A8B2U2; purified Giardia FBPA; Potency, µM (top dose mostly 59.6 µM), usual class: inhibitors; 0.71% of 290,000 active; AID 2451; also: nearly all actives have a fitted effect of over 55% in size
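Giardia FBPA (40 nM reagent) was preincubated 10 min at RT with compound (up to 57.5 uM final), then substrate plus GAPDH/TPI/NAD/arsenate coupling system with diaphorase/resazurin was added; resorufin fluorescence (525/598 nm) was read after 20 min.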
Shiga toxin inh: Shiga toxin inhibition; inhibition, % at 38.7 µM; 9.2% of 290,000 active; Vero cells, Shiga toxin protein synthesis inhibition reporter; AID 2315; in the data active = inhibition mostly above about 28%, no sharp cut-off; inactive = mostly below about 43%
LmPK inh: inhibitors of Leishmania mexicana pyruvate kinase. Q27686. purified LmPK, Kinase-Glo ATP luminescence, 1 h. Potency, µM (doses to about 57.5 µM), actives largely listed as inhibitors. 0.37% of 290,000 active. AID 1721
Target sequence (Q27686 whole entry, looked up): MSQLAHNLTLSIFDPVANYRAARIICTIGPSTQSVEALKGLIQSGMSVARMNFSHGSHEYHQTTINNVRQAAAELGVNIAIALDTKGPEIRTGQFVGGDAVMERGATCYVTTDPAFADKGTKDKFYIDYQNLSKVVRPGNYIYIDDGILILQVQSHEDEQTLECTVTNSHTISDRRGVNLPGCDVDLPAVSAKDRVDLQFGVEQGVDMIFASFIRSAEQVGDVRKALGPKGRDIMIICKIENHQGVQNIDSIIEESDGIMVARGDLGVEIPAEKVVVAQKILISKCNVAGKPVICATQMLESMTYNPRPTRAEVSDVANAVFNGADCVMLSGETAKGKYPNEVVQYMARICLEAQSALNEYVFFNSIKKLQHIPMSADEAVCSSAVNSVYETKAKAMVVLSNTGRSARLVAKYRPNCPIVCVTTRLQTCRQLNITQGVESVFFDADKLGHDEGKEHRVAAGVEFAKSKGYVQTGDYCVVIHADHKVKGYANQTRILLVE
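ATP generated from ADP (0.1 mM) and PEP (0.5 mM) by 0.1 nM LmPK over 1 h at room temperature (pH 7.2 imidazole buffer) was detected by coupled luciferase luminescence. Values were normalized to uninhibited and no-enzyme wells.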
TbPYK inhibitor: T. brucei pyruvate kinase inhibition | AID 624173 | Q57TT1 | Potency, µM (doses to about 76.8 µM), usual class: inhibitors | 0.12% of 410,000 active | TbPYK enzyme, Kinase-Glo Plus ATP luminescence, 45 min; also: nearly all actives have a fitted effect of over 50% in size
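TbPYK + substrate in 50 mM TEA pH 7.2, 100 mM KCl, 10 mM MgCl2, 0.05% BSA, 0.01% Tween-20; cpd pinned; ADP 130 uM final; 45 min RT; Kinase-Glo Plus 10 min; luminescence endpoint.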
A number is an active result; . = inactive; ? = inconclusive; / = not tested or not shown; [ ] = another dose, or the depositor's remark. Unless noted, calls follow the shape of the dose curve; as a rule, active = well fitted curve in the direction sought with a large enough effect; inconclusive = small, poorly fitted or top-dose-only effect, or another doubt; inactive = no such curve, though single readings can be large; an effect the other way counts as inactive or inconclusive.

SMILES	Cycloheximide cs	Sm TGR inh	FBPA Giardia inh	Shiga toxin inh	LmPK inh	TbPYK inhibitor
Nc1ncc(Br)cc1S(=O)(=O)NCCC(=O)NCCc1ccccc1	27	.	/	.	.	.
C[C@]12C[C@@](C)(C=C1/C=C/c1ccc(C(F)(F)F)cc1)C(=O)C[C@H]2c1ccc(C(F)(F)F)cc1	/	/	.	/	/	/
COc1ccc(C/C(C)=N\NC(=O)c2c[nH]c3ccccc23)cc1OC	29	.	.	71	.	.
CC1=NN(Cc2ccccc2)C(=O)C1C(c1ccccc1)C(C#N)C#N (centres undefined)	.	.	.	.	.	.
CCC(=O)Nc1ccc(C(=O)NNC(=O)C2CCCCC2)cc1	.	.	/	.	.	.
Cc1cc(C(=O)NNC(=O)c2sccc2C)c(C)o1	/	.	/	/	/	.
CCOC(=O)c1cccc(NC(=O)CCc2ccccc2)c1	16	/	.	.	.	.
CN(C)CCCN(C(=O)c1ccc(S(=O)(=O)N(C)C)cc1)c1nc2cc3c(cc2s1)OCO3	.	.	.	.	.	.
COc1ccc(/C=C2\CCC(C3CCCC3)C2=O)c(OC)c1 (centres undefined)	.	.	.	.	.	.
COc1cccc(/C=N/NC(=O)C(=O)N2CCCCCC2)c1O	21	.	/	.	.	.
Cc1ccc(C(=O)N/N=C(\CC(C)C)c2ccccc2)cc1	44	.	.	71	.	.
Cc1ccc(S(=O)(=O)c2nnn3c2nc(N2CCN(c4ccc(F)cc4)CC2)c2cc(Cl)ccc23)cc1C	/	.	/	/	/	.
C=CCn1c(-c2ccc(OC)cc2)nc2ccccc21	36	.	.	30	.	.
CCOc1ccc(NC(=O)c2ccc(-c3cccc(Cl)c3C)o2)cc1	/	.	/	/	/	.
Cc1nn(-c2ccccc2)c2c1C(c1ccc(F)cc1F)C(C#N)=C(N)O2 (centres undefined)	.	.	.	.	.	.
Cc1nc(C)c(C(=O)Nc2ccc(Oc3ccccc3)cc2)o1	26	.	.	25	.	.
N#Cc1c(Cl)nc(Cl)c2c1CCN(Cc1ccccc1)C2	.	35µM	.	.	.	.
O=C(O)c1ccc(NS(=O)(=O)c2cccc(C(=O)Nc3ccccc3[N+](=O)[O-])c2)cc1	.	.	.	.	.	.
C/C=C(\C)c1nnc(NC(=O)C(C)C)s1	19	.	.	.	.	.
S=C(NCCc1ccccc1)N1CCN(Cc2ccccc2)CC1	31	.	.	.	.	.
c1ccc(Cc2nnc3sc(-c4ccc5c(c4)OCCO5)nn23)cc1	36	.	.	.	.	.
C/C(CCc1ccc2c(c1)OCO2)=N\N=C1\NC(=O)CC(C(=O)Nc2ccc(C(=O)O)cc2)S1 (centres undefined)	/	/	/	/	/	.
CCCCOC(=O)Nc1nc2ccc(OC)cc2s1	38	.	.	53	.	.
CCCN(CCC)CCCNC(=O)Cn1ncn2c(cc3sc(CC)cc32)c1=O	/	.	/	/	/	.
Cc1cc(NC(=O)c2ccc(Cl)cc2)cc(C)c1OCC(=O)N1CCOCC1	32.7	.	/	76.7	.	.
SMILES	Cycloheximide cs	Sm TGR inh	FBPA Giardia inh	Shiga toxin inh	LmPK inh	TbPYK inhibitor
Cc1c(Cl)cccc1N1C(=O)CC(NNC(=O)c2cccs2)C1=O (centres undefined)	20.2	.	.	.	.	.
O=C(CN(c1ccc(F)cc1)S(=O)(=O)c1ccc2c(c1)OCCO2)Nc1ccccc1	19.8	.	.	.	.	/
O=C(OCC(=O)N(CCc1ccccc1)Cc1ccccc1)c1cccc(S(=O)(=O)N2CCOCC2)c1	/	/	/	/	/	.
CCOC1(NC(=O)c2ccccc2)C(C)=CC(=O)C=C1C	.	25µM	.	.	.	?
CCC(=O)Nc1ccc2c(c1)ncn2-c1ccc(C)cc1	36.4	.	.	96.3	.	.
CC1CCn2c(nc3cc(C(=O)NCCc4ccccc4)ccc32)C1 (centres undefined)	/	.	/	/	/	.
c1ccc(-c2ccccc2-c2nc(-c3ccncc3)no2)cc1	.	.	.	.	.	.
CN1CC(c2ccccc2)C2(SC(=S)N(Cc3ccco3)C2=O)C12C(=O)Nc1ccccc12 (centres undefined)	.	.	.	.	.	.
Cc1ccc(NC(=O)COC(=O)C2CC2(Cl)Cl)cc1C (centres undefined)	31.1	.	.	.	.	.
COc1ccc(-n2ccnc2CN2CCN(C3CCCC3)C(CCO)C2)cc1 (centres undefined)	.	25.1µM	.	.	.	.
